From PubChem BioAssay AID1159580 (chemical genetic matrix, 2015)
Several values for one entry are separate records, joined by “and”; a condition that tells them apart may be missing. Equal values may be shown once. The whole screen tested about 5,500 compounds, of which about 2,000 (36%) were called active. About 18% were inconclusive and are not listed. Cut-off read from the data, not from the text of the source: active = normalized growth mostly below about 0.91 (no sharp cut-off); inconclusive = no clear call, values can overlap the other calls; inactive = mostly above about 0.92. This is one part of the list.

Test: chemical genetic growth profiling, strain panel (AID 1159580);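 note: tested at 20 µM; growth read once vehicle control cultures reached saturation at 30 °C; 1 = growth at the plate median or of vehicle wells; lower values mean less growth of the strain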
Conditions: S. cerevisiae deletion strains, growth OD

Measured: normalized growth

CCCCCCCCNC(C)C(O)c1ccc(SC(C)C)cc1 (stereo not drawn)
active: locus YAL021C, strain ccr4, stronger effect = lower value 0.0594 | locus YAL026C, strain drs2, stronger effect = lower value 0.0595 | locus YAL030W, strain snc1, stronger effect = lower value 0.0546 | locus YBL061C, strain skt5, stronger effect = lower value 0.0571 | locus YBR009C, strain hhf1, stronger effect = lower value 0.0563 | locus YBR021W, strain FUR4, stronger effect = lower value 0.0834 | locus YBR023C, strain chs3, stronger effect = lower value 0.0584 | locus YBR171W, strain sec66, stronger effect = lower value 0.0741 | locus YBR229C, strain ROT2, stronger effect = lower value 0.0441 | locus YBR231C, strain swc5, stronger effect = lower value 0.0585 | locus YBR279W, strain paf1, stronger effect = lower value 0.0682 | locus YCL011C, strain gbp2, stronger effect = lower value 0.055 | locus YCL016C, strain dcc1, stronger effect = lower value 0.0618 | locus YCL029C, strain bik1, stronger effect = lower value 0.0564 | locus YCL069W, strain vba3, stronger effect = lower value 0.0585 | locus YCR088W, strain abp1, stronger effect = lower value 0.0581 | locus YDL005C, strain med2, stronger effect = lower value 0.0745 | locus YDL035C, strain GPR1, stronger effect = lower value 0.0475 | locus YDL040C, strain nat1, stronger effect = lower value 0.0579 | locus YDL074C, strain BRE1, stronger effect = lower value 0.0735 | locus YDL101C, strain DUN1, stronger effect = lower value 0.0522 | locus YDL134C, strain PPH21, stronger effect = lower value 0.047 | locus YDL185W, strain tfp1, stronger effect = lower value 0.262 | locus YDL192W, strain arf1, stronger effect = lower value 0.0576 | locus YDR001C, strain nth1, stronger effect = lower value 0.06 | locus YDR069C, strain doa4, stronger effect = lower value 0.0584 | locus YDR101C, strain arx1, stronger effect = lower value 0.0541 | locus YDR137W, strain rgp1, stronger effect = lower value 0.0948 | locus YDR150W, strain NUM1, stronger effect = lower value 0.0542 | locus YDR159W, strain sac3, stronger effect = lower value 0.0734 | locus YDR162C, strain NBP2, stronger effect = lower value 0.0459 | locus YDR195W, strain ref2 0.0984 | locus YDR297W, strain sur2, stronger effect = lower value 0.0553 | locus YDR318W, strain mcm21, stronger effect = lower value 0.0585 | locus YDR334W, strain swr1, stronger effect = lower value 0.0597 | locus YDR335W, strain msn5, stronger effect = lower value 0.0583 | locus YDR388W, stronger effect = lower value 0.054 | locus YDR392W, strain spt3, stronger effect = lower value 0.0655 | locus YDR502C, strain sam2, stronger effect = lower value 0.056 | locus YEL003W, strain gim4, stronger effect = lower value 0.0594 | locus YEL037C, strain rad23, stronger effect = lower value 0.0554 | locus YEL061C, strain CIN8 (second series), stronger effect = lower value 0.0597 | locus YEL061C, strain CIN8, stronger effect = lower value 0.0482 | locus YER015W, strain faa2, stronger effect = lower value 0.0595 | locus YER016W, strain bim1, stronger effect = lower value 0.0591 | locus YER110C, stronger effect = lower value 0.0696 | locus YER111C, strain swi4, stronger effect = lower value 0.0814 | locus YER155C, strain BEM2 (second series), stronger effect = lower value 0.0808 | locus YER155C, strain BEM2, stronger effect = lower value 0.0577 | locus YER167W, strain BCK2, stronger effect = lower value 0.0469 | locus YFR010W, strain ubp6, stronger effect = lower value 0.0616 | locus YGL078C, strain dbp3, stronger effect = lower value 0.902 | locus YGL086W, strain mad1, stronger effect = lower value 0.0521 | locus YGL167C, strain pmr1, stronger effect = lower value 0.077 | locus YGL173C, strain kem1, stronger effect = lower value 0.0661 | locus YGL227W, strain vid30, stronger effect = lower value 0.06 | locus YGL240W, strain doc1, stronger effect = lower value 0.0665 | locus YGL248W, strain PDE1, stronger effect = lower value 0.0436 | locus YGL253W, strain hxk2, stronger effect = lower value 0.0517 | locus YGR135W, strain pre9, stronger effect = lower value 0.0567 | locus YGR252W, strain gcn5, stronger effect = lower value 0.109 | locus YHR013C, strain ard1, stronger effect = lower value 0.0967 | locus YHR027C, strain rpn1, stronger effect = lower value 0.0609 | locus YHR079C, strain IRE1 (second series), stronger effect = lower value 0.0545 | locus YHR094C, strain hxt1, stronger effect = lower value 0.0553 | locus YHR129C, strain ARP1, stronger effect = lower value 0.0538 | locus YHR142W, strain chs7, stronger effect = lower value 0.0639 | locus YHR200W, strain rpn10, stronger effect = lower value 0.0572 | locus YIL066C, strain RNR3, stronger effect = lower value 0.0459 | locus YIL073C, strain SPO22, stronger effect = lower value 0.102 | locus YIR030C, strain dcg1, stronger effect = lower value 0.0568 | locus YJL092W, strain hpr5, stronger effect = lower value 0.0567 | locus YJL095W, strain BCK1 (second series), stronger effect = lower value 0.0551 | locus YJL095W, strain BCK1, stronger effect = lower value 0.0554 and 0.787 | locus YJL115W, strain asf1, stronger effect = lower value 0.069 | locus YJL129C, strain trk1, stronger effect = lower value 0.0791 | locus YJL134W, strain LCB3, stronger effect = lower value 0.0468 | locus YJL154C, strain vps35, stronger effect = lower value 0.0585 | locus YJL164C, strain tpk1, stronger effect = lower value 0.0551 | locus YJL166W, strain qcr8, stronger effect = lower value 0.0569 | locus YJL168C, strain set2, stronger effect = lower value 0.0547 | locus YJL187C, strain SWE1 (second series), stronger effect = lower value 0.0448 | locus YJR043C, strain POL32, stronger effect = lower value 0.0599 | locus YJR075W, strain HOC1, stronger effect = lower value 0.0593
inactive: locus YHR079C, strain IRE1, stronger effect = lower value 0.911 | locus YIL125W, strain kgd1, stronger effect = lower value 1 | locus YJR066W, strain TOR1, stronger effect = lower value 0.885
0.0483 (active) and 0.892 (inactive): locus YHR030C, strain SLT2, stronger effect = lower value
